From the supplement of paper PMC3334620
In all, about 33,000 sequences were measured (“E-score (-0.5 to 0.5)”: median about -0.011, highest 2% from about 0.28 on). This is one part of a sample in which the highest values are shown more often than they occur.

The sequences below were run against T1, Gcr1 (UniProt P07261) (assay: PBM E-score (8-mer binding enrichment) (E-score (-0.5 to 0.5)); higher = stronger / more preferred TF binding). Conditions: protein concentration: 100 nM; construct: GST-full length.
T1 sequence: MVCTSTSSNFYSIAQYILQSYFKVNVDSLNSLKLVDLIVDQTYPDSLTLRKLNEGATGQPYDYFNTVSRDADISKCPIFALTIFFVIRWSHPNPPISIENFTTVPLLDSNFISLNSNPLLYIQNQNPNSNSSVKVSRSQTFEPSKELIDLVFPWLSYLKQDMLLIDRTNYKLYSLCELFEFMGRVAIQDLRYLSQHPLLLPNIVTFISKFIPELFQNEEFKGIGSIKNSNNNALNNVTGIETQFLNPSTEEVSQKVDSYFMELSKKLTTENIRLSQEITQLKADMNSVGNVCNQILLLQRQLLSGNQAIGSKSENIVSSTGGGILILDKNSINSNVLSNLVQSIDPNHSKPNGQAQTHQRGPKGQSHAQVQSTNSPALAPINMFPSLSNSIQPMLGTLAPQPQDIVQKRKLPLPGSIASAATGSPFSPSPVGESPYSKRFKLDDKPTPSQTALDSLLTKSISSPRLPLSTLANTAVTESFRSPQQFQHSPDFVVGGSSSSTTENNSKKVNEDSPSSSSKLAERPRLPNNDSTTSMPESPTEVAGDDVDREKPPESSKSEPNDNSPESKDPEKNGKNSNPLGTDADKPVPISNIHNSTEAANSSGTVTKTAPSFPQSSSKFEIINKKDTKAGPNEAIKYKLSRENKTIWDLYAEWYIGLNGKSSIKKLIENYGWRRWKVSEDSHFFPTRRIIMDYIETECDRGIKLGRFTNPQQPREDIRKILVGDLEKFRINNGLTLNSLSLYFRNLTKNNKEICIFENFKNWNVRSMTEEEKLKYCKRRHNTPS
In short: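 Yeast transcription factors, full-length or as DNA-binding domains, were expressed with a GST tag using PURExpress in vitro transcription/translation. At about 100-200 nM they were applied to universal all-10-mer Agilent arrays, double-stranded by primer extension on fresh or once-stripped slides. Fluorescent anti-GST detected bound protein, and masliner normalised the scans. E-scores for ungapped eight-base words, pooled with reverse complements, came from the Universal PBM Analysis Suite.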

Sequence | PBM E-score
GTGGTAGA | -0.166
ATTTTACG | 0.337
GGGTTGCA | -0.0951
GAGGAAAC | -0.104
GATCCCCA | 0.28
CGAGCTTC | 0.371
ATTTGGAC | 0.166
AATTGTCT | -0.147
GCCGCCAA | 0.125
GGCAACCA | 0.374
ACTTTGCA | -0.0113
CCCTATAA | 0.141
AGTAGACG | 0.302
TAGTCTGA | -0.0964
CGGGTATC | 0.131
CTCTGCGC | -0.22
CGGCAACA | 0.206
TATACGCA | 0.285
AACGGAGG | -0.167
ACGCAGCG | 0.244
GCCTTCAC | -0.0793
GGACGCCA | 0.418

Sequence | PBM E-score
ACCTGCCT | -0.218
TAAAGGTA | -0.0155
AATGCCAA | 0.042
GCTCGAGA | -0.166
AACTGGAA | 0.342
GTCAAAAA | 0.144
ACGCATCT | 0.151
CAGTGAGG | -0.176
ATGATACG | 0.107
ATACTATA | -0.0912
GACTTTCA | 0.0748
AGAACTGG | 0.262
TAGAAACA | 0.112
GATCCTGA | 0.0899
CGCACCCG | 0.0194
ATAATGGC | -0.00297
CCGGAAGG | 0.0607
GCTGCGTA | 0.286
AAGCGTCG | 0.0188
ACGCGTCT | 0.155
GAATCCAA | 0.309
TAGCACCA | 0.323

Sequence | PBM E-score
ACGTGTAT | 0.0211
CCAGCCGC | -0.0253
ATAGGAAT | 0.27
AACAATGT | 0.0351
ACCGGAAC | 0.203
CTGGAACC | 0.375
CACTGGAG | -0.0119
ACAGATAG | -0.00305
AAGTAGAA | 0.0726
GAGTACCC | -0.0644
AGGCACTG | -0.0493
CATGCCAC | -0.109
AAAGGGTT | -0.0414
CTTCCAGA | 0.341
AATAGGCG | 0.168
ATAGAGGG | 0.137
GTCAGGAC | 0.00402
GGCTACTA | 0.219
ATAGCCAG | 0.0137
AGCACACC | -0.188
ACACGCCA | -0.163
ATTAGCTG | 0.107

Sequence | PBM E-score
AGGGAACC | 0.203
ACACGCCG | 0.199
CAATTCCA | 0.0815
AAGGAATC | 0.26
ACTGCGTA | 0.062
GCTACTCC | 0.0342
CCAGCTTA | -0.0932
CCCGGGAC | 0.21
GAGTCCTA | 0.0444
AAGAGGAG | -0.0404
CCACTAGG | 0.287
GAGAAGAA | 0.0707
GGTTTGAC | 0.0178
AGAAGAAG | 0.437
TAAATACA | 0.161
AACAGGTA | 0.269
CGGGACCG | -0.00477
GCTTCTAC | 0.301
CGGGCGTA | -0.097
ATGGCTTC | 0.3
